PBM binding z-score data for 39 sequences are collected here from the supplement of paper PMC6555819.

One assay relates to LXRb:RXRa (NR concentration 270 nM, RXRa partner concentration 90 nM). Kind of assay: PBM binding z-score (relative to random genomic background probes); higher = stronger binding; sequences stand for … in GC…GCGATTGACAGCGTAGAATGAAGG
The procedure, abridged:
(§1)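 Random background probes are the reference for binding z-scores. These scores derive from regression-normalized fluorescence on custom Agilent 4×180K protein-binding microarrays incubated 1 h with ligand-free nuclear receptor dimers. Binding was detected with antibodies against each partner (one per run).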
For the sequence CCTGCTAGGTCATGGTTAGCTAATCTACAGTATG, the PBM binding z-score was 1.71.
Same read-out and setting: in the case of AATACAGGGTCACTAGGCCAGTGTAGGTACGAAT it was 3.91; in that of AGAACGAGGTCAATGAGTTGATAGCACGGGTGGC, 4.04.
Same read-out and setting: in the case of TCTAGCAGGCCAGAGGGTCACTCTAGAGGTACGG it was 1.02; in that of CCTATTAGTTGACTATAAGGGCAACCGAAGCTCG, 0.294.
As for ATCTCTAGGTAAAGATAGTTCAGTGCATGCAAAT, the PBM binding z-score came out at 0.899.
CCTCGGCGGACAACAGGAGGTCAGAGCTGCCAGA displayed a PBM binding z-score of 1.06.
In the case of AGAATGAGGGTAAGATCAGGGAAACAGAATACAT, the PBM binding z-score came out at 0.566.
For the sequence TCTATTTGTTGAAGGGCAACCGACGAGTCCGTTT, the PBM binding z-score is 0.891.
In turn, CGTCCAAGGTCAATACTAGGTCAGTGAAAGCATT had a PBM binding z-score of 4.71.
For the sequence GCTACTGGGGCATCAGCAGGTTACCATAACTTAA, the PBM binding z-score came out at 0.88.
As to CCTCCAAGGTCAGCAGGTCAGTGAAAGCGACGTG, the PBM binding z-score was 2.93.
For CCGACTGGGGCAGAAAGGTTACCATTCCATCCGG, the PBM binding z-score stood at 0.84.
Still for that read-out and setting: under CCTACTTGGTCAAGGTCACACACGCTATAGGTAC stands 4.05; under CCTGCTAGGTGAATGGTCAGCTAAAGCAGCTCGC, -0.625.
Consider TCTTGTAGATCAAAAGTTAAGAAAGCCGAAGCCT, for which the PBM binding z-score is 0.277.
Sequence CCTTACGGGTCACGCCAGGTTATAGCATCGGAGT yielded a PBM binding z-score of 4.1.
For the sequence GCGACTGGGGCAAAGCAGGTTAACATAAGGTTGG, the PBM binding z-score was 0.261.
Regarding GCGACTGCGGCAAAGCAGGTTACCATAAGGTTGG, the PBM binding z-score was -0.429.
In the case of TAGCCTAGGTCAGATCGGGCCAATATACGCTATA, the PBM binding z-score stood at 1.22.
AGAACGAGGGCACGTTGAGTTGATAGCAGAGTAG displayed a PBM binding z-score of 0.249.
As to ACAAGCAGGCCAAGTTTGGGTCACTCAAACAAAG, the PBM binding z-score turned out to be 0.53.
With ATCTCTAGGTAACAAGTTCAGTGAAAGAGAGGAC, the PBM binding z-score is 0.886.
On to ACTTACGGGTCATCGAGGTTATAGCACGCGTATA, for which the PBM binding z-score turned out to be 4.29.
In turn, CCGACTGGGGCAGAAAGGCTACCATACCATCCGG yielded a PBM binding z-score of -0.869.
The sequence ACTTGCAGGCCAAGTTTGGGTCACTCAAACAAAG gave a PBM binding z-score of 1.11.
AGAACGAGGGCAATGAGTTGTTAGCACGGGTGGC yielded a PBM binding z-score of -0.26.
Same read-out and setting: under CCTTACGGGTCAAGGTTATAGGACGGGTGGTACG stands 3.28; under CCTTACAGGTCACTCCAGGTTATAGCATCGGAGT, 5.43.
TCTACTAGGTCAGTTGGTCAGCTAACGAGCTGCC showed a PBM binding z-score of 0.857.
TAGCCTAGGTGAGATCGGGCCAGTATACGCTATA: the PBM binding z-score is -0.901.
For TGTCAAAGTTCAAAGGTAACGGAAGTATCCACAC, the PBM binding z-score stood at 4.82.
Same read-out and setting: in the case of TCATAAAGGTAAAGGTGAAAGTCGAACGATATGA it was 1.63; in that of ACCGAAAGGTCGAGGTGAGTATAGAGAAAGGGAA, 2.69; in that of GATACAGGCTCAAGGCCAGAGTACGCGTATTGAT, -1.04.
On the same count and under the same terms, under TCTTGTAGATCAAGCAGGTTAAGACAGCCTGAGT stands 0.33; under TCGAGTAGGTTACCAATGGAGCATTCAGCTTTCT, -0.00248.
Still for that read-out and setting: in the case of TTACCAAGGTGCGCTGAGGTCGTTGATCCAACTC it was 0.588; in that of TAGCCGAGGTCAGATCGGGCCAGTATACGCTATA, 3.74.

Another assay deals with LXRb homodimer (NR concentration 270 nM). Described as above. The procedure, abridged:
as §1
CCTGCTAGGTCATGGTTAGCTAATCTACAGTATG: the PBM binding z-score was -0.265.
Still for that read-out and setting: in the case of AATACAGGGTCACTAGGCCAGTGTAGGTACGAAT it was 0.765.
In the case of AGAACGAGGTCAATGAGTTGATAGCACGGGTGGC, the PBM binding z-score was 1.3.
Sequence TCTAGCAGGCCAGAGGGTCACTCTAGAGGTACGG gave a PBM binding z-score of -1.09.
In turn, CCTATTAGTTGACTATAAGGGCAACCGAAGCTCG showed a PBM binding z-score of 0.219.
ATCTCTAGGTAAAGATAGTTCAGTGCATGCAAAT yielded a PBM binding z-score of 0.443.
The same measure, in the same setting: under CCTCGGCGGACAACAGGAGGTCAGAGCTGCCAGA stands -1.27; under AGAATGAGGGTAAGATCAGGGAAACAGAATACAT, 0.276; under TCTATTTGTTGAAGGGCAACCGACGAGTCCGTTT, 1.45.
The sequence CGTCCAAGGTCAATACTAGGTCAGTGAAAGCATT came in with a PBM binding z-score of 1.55.
Sequence GCTACTGGGGCATCAGCAGGTTACCATAACTTAA came in with a PBM binding z-score of -0.858.
In turn, CCTCCAAGGTCAGCAGGTCAGTGAAAGCGACGTG displayed a PBM binding z-score of 0.111.
In turn, CCGACTGGGGCAGAAAGGTTACCATTCCATCCGG returned a PBM binding z-score of -1.08.
The sequence CCTACTTGGTCAAGGTCACACACGCTATAGGTAC registered a PBM binding z-score of 1.7.
On to CCTGCTAGGTGAATGGTCAGCTAAAGCAGCTCGC, for which the PBM binding z-score is -0.989.
TCTTGTAGATCAAAAGTTAAGAAAGCCGAAGCCT gave a PBM binding z-score of -0.137.
CCTTACGGGTCACGCCAGGTTATAGCATCGGAGT yielded a PBM binding z-score of -0.0774.
The same measure, in the same setting: in the case of GCGACTGGGGCAAAGCAGGTTAACATAAGGTTGG it was -1.01; in that of GCGACTGCGGCAAAGCAGGTTACCATAAGGTTGG, -1.51.
Sequence TAGCCTAGGTCAGATCGGGCCAATATACGCTATA returned a PBM binding z-score of 0.0531.
As for AGAACGAGGGCACGTTGAGTTGATAGCAGAGTAG, the PBM binding z-score was -0.789.
Take ACAAGCAGGCCAAGTTTGGGTCACTCAAACAAAG: the PBM binding z-score is -0.924.
Take ATCTCTAGGTAACAAGTTCAGTGAAAGAGAGGAC: the PBM binding z-score was 1.21.
Consider ACTTACGGGTCATCGAGGTTATAGCACGCGTATA, for which the PBM binding z-score is 0.569.
CCGACTGGGGCAGAAAGGCTACCATACCATCCGG gave a PBM binding z-score of -1.41.
Still for that read-out and setting: under ACTTGCAGGCCAAGTTTGGGTCACTCAAACAAAG stands -0.0882.
Sequence AGAACGAGGGCAATGAGTTGTTAGCACGGGTGGC showed a PBM binding z-score of -1.01.
The same measure, in the same setting: in the case of CCTTACGGGTCAAGGTTATAGGACGGGTGGTACG it was 0.221.
Sequence CCTTACAGGTCACTCCAGGTTATAGCATCGGAGT registered a PBM binding z-score of 1.27.
On the same count and under the same terms, in the case of TCTACTAGGTCAGTTGGTCAGCTAACGAGCTGCC it was 1.06.
The sequence TAGCCTAGGTGAGATCGGGCCAGTATACGCTATA had a PBM binding z-score of -0.702.
For TGTCAAAGTTCAAAGGTAACGGAAGTATCCACAC, the PBM binding z-score is 1.8.
TCATAAAGGTAAAGGTGAAAGTCGAACGATATGA yielded a PBM binding z-score of -0.307.
For the sequence ACCGAAAGGTCGAGGTGAGTATAGAGAAAGGGAA, the PBM binding z-score worked out at 0.235.
For the sequence GATACAGGCTCAAGGCCAGAGTACGCGTATTGAT, the PBM binding z-score is -0.938.
Take TCTTGTAGATCAAGCAGGTTAAGACAGCCTGAGT: the PBM binding z-score is -0.3.
Still for that read-out and setting: under TCGAGTAGGTTACCAATGGAGCATTCAGCTTTCT stands -1.32; under TTACCAAGGTGCGCTGAGGTCGTTGATCCAACTC, -0.404; under TAGCCGAGGTCAGATCGGGCCAGTATACGCTATA, 0.611.
